# Hits are enriched below; roughly 4% of the tested compounds scored in any of these assays.
# Peg3 prom inh: reduces Peg3 promoter-driven luciferase expression in HeLa. inhibition, % at 20 µM. actives 1.7% (n = 360,000). HeLa PEG-Prom luciferase reporter, luminescence, overnight;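 active means inhibition of at least 50% at 20 µM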
# TWEAK Fn14 block: inhibitors of TWEAK-Fn14 interaction signaling; TWEAK-stimulated Fn14 reporter cells, luciferase luminescence, 8 h; inhibition, % at 10 µM; actives 2% (n = 360,000); in the data active means inhibition above about 50%
# CF NFkB inh: inhibitors of cystic fibrosis induced NF-kB; KKLEB NF-kB-GFP reporter, PAF-induced, GFP fluorescence overnight; inhibition, % at 5 µM; actives 0.86% (n = 360,000);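 active means at least 50% inhibition at 5 µM, scaled per plate between neutral and stimulator controls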;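 further: PAF is a Pseudomonas aeruginosa culture filtrate used as stimulus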
# TROY signal inh: blocks TROY-dependent signaling in reporter cells; Q293 LMP1-TROYcd NF-kB luciferase reporter, 4 h; actives 0.98% (n = 360,000); inhibition, % at 10 µM; AID 1347056;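 active means compounds whose plate-normalised and pattern-corrected inhibition of the luciferase reporter signal at the single screening dose is 50% or more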
# KKLEB tox: counter-screen for CF NF-kB inhibitors: cytotoxicity; KKLEB CF airway cells viability, ATPlite luminescence, overnight; stronger effect = lower value; cells stimulated with P. aeruginosa culture filtrate; activity change (cytotoxicity), % at 5 µM; actives 0.36% (n = 360,000); AID 602141;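 active means corrected activity change at or below -50% at 5 µM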
# HIF-2a block: blocks HIF-2a reporter activity. 786-0 RCC cells HIF-2a reporter, luciferase luminescence, overnight. actives 0.72% (n = 360,000). AID 624352. inhibition, % at 18.8 µM;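 active means inhibition of the luminescence signal of 40% or more relative to plate controls, in a single-dose primary screen at 18.75 µM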
# Mdm2 MdmX conf: confirmation of inhibitors of human Mdm2/MdmX interaction, set 2 | shares compounds with HIF-2a block | actives 99% (n = 740) | SaOS-2 split-luciferase Mdm2/MdmX complementation, luminescence | inhibition, % at 8 µM;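 active means mean inhibition of the luminescence signal across two replicates at or above 26 percent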
# Target sequence (O15151 whole entry, looked up): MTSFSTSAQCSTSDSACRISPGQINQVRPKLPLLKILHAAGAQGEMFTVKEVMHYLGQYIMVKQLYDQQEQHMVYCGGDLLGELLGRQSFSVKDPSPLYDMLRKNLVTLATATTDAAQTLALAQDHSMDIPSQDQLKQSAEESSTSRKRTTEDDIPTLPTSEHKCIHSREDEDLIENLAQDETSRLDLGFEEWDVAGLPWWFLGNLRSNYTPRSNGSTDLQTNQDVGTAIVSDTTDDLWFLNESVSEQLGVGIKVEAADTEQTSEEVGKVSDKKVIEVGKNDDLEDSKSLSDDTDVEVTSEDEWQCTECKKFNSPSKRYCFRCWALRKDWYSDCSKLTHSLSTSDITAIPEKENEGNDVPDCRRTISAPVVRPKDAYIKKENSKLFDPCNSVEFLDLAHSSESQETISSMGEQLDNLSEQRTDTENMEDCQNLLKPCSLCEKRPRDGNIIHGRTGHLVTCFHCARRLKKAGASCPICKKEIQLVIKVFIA
# Target sequence (Q00987 whole entry, looked up): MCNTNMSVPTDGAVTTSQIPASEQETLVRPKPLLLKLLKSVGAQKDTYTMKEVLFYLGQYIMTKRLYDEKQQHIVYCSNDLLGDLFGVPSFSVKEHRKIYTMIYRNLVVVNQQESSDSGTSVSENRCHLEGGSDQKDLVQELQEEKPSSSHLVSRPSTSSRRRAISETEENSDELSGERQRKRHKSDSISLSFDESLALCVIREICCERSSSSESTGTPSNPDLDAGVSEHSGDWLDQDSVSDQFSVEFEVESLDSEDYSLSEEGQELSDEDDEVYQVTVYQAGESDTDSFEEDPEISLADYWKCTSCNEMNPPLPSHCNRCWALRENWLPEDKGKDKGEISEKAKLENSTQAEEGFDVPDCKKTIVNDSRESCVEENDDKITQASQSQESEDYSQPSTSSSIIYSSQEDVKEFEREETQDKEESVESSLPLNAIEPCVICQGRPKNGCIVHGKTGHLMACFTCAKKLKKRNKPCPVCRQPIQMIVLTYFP
# HIF-2a inh conf: confirmation of HIF-2a inhibitors. actives 56% (n = 1,800). inhibition, % at 18.8 µM. AID 651580. shares compounds with HIF-2a block. 786-0 RCC cells, HIF-2a luciferase reporter luminescence, overnight;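 active means mean inhibition across four replicates of at least 40 percent at the single tested concentration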
# HIF-1a counter: inhibits HIF-1a reporter, a counter-screen for HIF-2a inhibitors; MiaPaCa-2 HIF-1a luciferase reporter, desferoxamine, overnight; inhibition, % at 18.8 µM; shares compounds with HIF-2a block; actives 72% (n = 1,800);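 active means mean inhibition of the reporter signal across four replicates at the single tested dose of 50% or more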
# A number is an active result; - = inactive; . = no result shown.
SMILES,Peg3 prom inh,TWEAK Fn14 block,CF NFkB inh,TROY signal inh,KKLEB tox,HIF-2a block,HIF-2a inh conf,HIF-1a counter,others
Cc1ccc(Nc2ncnc3sccc23)c(C)c1,-,-,-,-,-,-,.,.,
CCOC(=O)N1CCC(NC(=O)CNS(=O)(=O)c2ccc(Br)s2)CC1,-,-,-,-,-,-,.,.,
O=C1c2cccc3cccc(c23)C(=O)N1c1cccnc1,-,-,-,-,-,-,.,.,
O=C(C1=C(O)C(=O)N(CCN2CCOCC2)C1c1cccc(Br)c1)c1cccs1 (configuration not stated),-,-,-,-,-,-,.,.,
Nc1ncnc2c(C3OC(CO)C(O)C3O)c[nH]c12 (configuration not stated),96,101,83,71,-53,50,-,106,
CC(=NNC(=S)Nc1cccc(Cl)c1)c1ccccn1,93,-,-,-,-,72,-,-,
O=c1cccc2c1c1cc[nH]c3ccc(=O)n2c31,-,54.2,-,-,-,-,.,.,Mdm2 MdmX conf=92.7
CCC(Sc1nc2n[nH]c(C)c2c(=N)n1-c1ccc(C)c(Cl)c1)C(=O)N1CCOCC1 (configuration not stated),-,-,-,-,-,41,-,70,
COc1cc(C=CC(=O)c2ccccc2)cc(OC)c1OC,97.5,78.5,-,-,-,37.5,-,95.1,
O=[N+]([O-])c1ccc(O)c2ncccc12,-,-,-,-,-,-,.,.,
Cc1c(CC(=O)NCC(=O)NCC(=O)O)c(=O)oc2cc3c(cc12)CCC(C)(C)O3,-,-,-,-,-,-,.,.,
O=C(Nc1ccc(OC(F)(F)F)cc1)N1CCN(c2ccnc3cc(Cl)ccc23)CC1,-,-,-,-,-,43,-,-,
O=S(=O)(O)c1cc(O)c2ccc(Nc3ccccc3)cc2c1,-,-,-,-,-,-,.,.,
O=c1[nH]c2ccc(Br)cc2c(=O)o1,-,-,-,-,-,44,45,-,
COc1ccc(C(=O)NC2CCN(C(=S)Nc3ccc(C)c(C)c3)CC2)cc1,-,-,-,-,-,-,.,.,
CC(C)c1ccc(NC(=O)Nc2nc(C(N)C3CCCCC3)cs2)cc1 (configuration not stated),95,-,-,-,-,50,-,106,
CCCOc1ccc(C(=O)C(CN2CCCC2)c2ccccc2)cc1 (configuration not stated),108.5,-,-,-,-61.0,85.5,-,103.9,
CCN(CC)CCCN=C1N[C@@H](c2cccc(F)c2)C(C(=O)OC)=C(C)N1Cc1ccccc1,97,-,-,-,-,-,.,.,Mdm2 MdmX conf=102
O=C(O)c1cccc(-c2nc3ccccc3[nH]2)c1,55,-,-,-,-,69,55,-,
Cc1c(NC(=O)c2ccc(C(C)(C)C)cc2)cccc1[N+](=O)[O-],-,-,-,-,-,-,.,.,
COc1ccc(CCNC(=O)COC(=O)/C=C/c2ccc(OCC#N)c(OC)c2)cc1OC,-,-,-,-,-,-,.,.,
CCNc1nc(C)c2cc(Br)c(=O)n(CC)c2n1,-,-,-,-,-,55,-,-,
OC(COc1ccc(CNCCc2ccc(C(F)(F)F)cc2)cc1)CN1CCCCC1 (configuration not stated),104.0,-,-,-,-,-,.,.,Mdm2 MdmX conf=103.7
CN(CC(=O)Nc1ccccc1Br)C(=O)CCC1CCCC1,-,-,-,-,-,-,.,.,
CCN(CC)CC(=O)c1c[nH]c2ccc(C)cc12,-,-,-,-,-,-,.,.,
SMILES,Peg3 prom inh,TWEAK Fn14 block,CF NFkB inh,TROY signal inh,KKLEB tox,HIF-2a block,HIF-2a inh conf,HIF-1a counter,others
CN(CC(=O)Nc1ccc(F)c(F)c1F)C(=O)c1ccc2c(c1)OCCO2,-,-,-,-,-,-,.,.,
COc1ccccc1C(C[N+](=O)[O-])c1c(N)n(C)c(=O)n(C)c1=O (configuration not stated),104,52,-,-,-,74,56,-,
COc1cc(/C=C/C(=O)c2ccc3c(c2)OCCO3)cc(OC)c1OC,-,67,-,-,-,56,48,101,
CCC(=O)OCCNc1cc(Sc2nccn2C)c2nonc2c1[N+](=O)[O-],105,-,89,-,-78,91,80,105,
CCOC(=O)c1c(NC(C)=O)sc2c1CCN(Cc1ccccc1)C2,-,-,-,-,-,-,.,.,
COc1ccc(C(C(=O)NC2CCCCC2)N(C(=O)CCl)c2ccc(OC)cc2)cc1 (configuration not stated),101,64,72,-,-81,-,.,.,Mdm2 MdmX conf=95
CSc1ncc(C(=O)Nc2ccc(Br)cn2)c(C)n1,-,-,-,-,-,-,.,.,
O=C(CCNS(=O)(=O)c1ccccc1C(F)(F)F)NNC(=O)C1COc2ccccc2O1 (configuration not stated),-,-,-,-,-,-,.,.,
COc1cc(C=CC(=O)c2cc(OC)c(OC)c(OC)c2)cc(OC)c1OC,71.4,64.5,-,-,-,59.0,89.3,104.7,
C=C1[C@@H](O)[C@H](Cc2ccccc2)N(Cc2ccccc2Br)S1(=O)=O,96.8,66.7,84.8,-,-93.4,70.7,54.9,106.1,
O=S(=O)(c1ccc(Cl)cc1)c1snnc1-c1ccccc1,93.4,88.5,-,-,-,58.0,62.5,102.7,Mdm2 MdmX conf=103.2
O=C(c1cccs1)N1CCN=C1SCc1ccc(F)cc1,-,-,-,72.6,-,52.0,-,-,
COC(=O)c1ccc2c(=O)n(CCCCCC(=O)O)c(=O)[nH]c2c1,-,-,-,-,-,-,.,.,
COc1cc(C)nc(NCc2ccccc2)n1,-,-,-,-,-,-,.,.,
CCCCC(CC)COP(=O)(OCC(CC)CCCC)OCC(CC)CCCC (configuration not stated),-,-,-,-,-,-,.,.,
C/C(=N\NC(=S)Nc1cc(S(=O)(=O)N2CCOCC2)ccc1Cl)c1ccccc1F,53,-,-,-,-,70,-,87,
CCN(CC(=O)Nc1ccc(NC(C)=O)cc1)C(=O)/C=C/c1cn(-c2ccccc2)nc1-c1cccs1,-,-,-,-,-,-,.,.,
N#Cc1ccc(/C=C/C(=O)c2ccccc2)cc1,98,-,-,-,-,87,-,65,
COC(=O)Cc1cc(=O)n2[nH]cnc2n1,-,-,-,-,-,-,.,.,
CCOC(=O)C(=O)Cc1nc(OCc2ccccc2)cc(OCc2ccccc2)n1,-,-,-,-,-,-,.,.,
O=C(COC(=O)c1ccc(Br)o1)NCC1CCCCC1,-,-,-,-,-,-,.,.,

# High-throughput results: PubChem, Sanford-Burnham Center for Chemical Genomics
